Drawing on PubChem BioAssay AID2147 (National Center for Advancing Translational Sciences (NCATS), 2009), this text covers Potency for 35 compounds.

Hit rate of the full screen: of about 230,000 compounds, about 3,600 (1.6%) were called active. Inconclusive results (about 15%) are left out. The call rests on the fitted dose curve; in most records, active means well fitted inhibition curve with a large enough effect (not every such curve was filed as active); inconclusive means small, poorly fitted or top-dose-only effect, or another doubt; inactive means no such curve, though single readings can be large or run the other way. The list comes from a sample in which actives are over-represented; it also holds similar structures and randomly drawn compounds. A call without a number means that no potency is given here.
Further: nearly all actives have a fitted effect of over 50% in size.
Potency means the concentration at half of the fitted maximal effect.

In the assay the target is Lysine-specific demethylase 4E (Homo sapiens) (UniProt B2RXH2). Put plainly: qHTS Assay for Inhibitors of Human Jumonji Domain Containing 2E (JMJD2E). The settings on record: JMJD2E catalytic domain, FDH-coupled NADH fluorescence (FDH is formaldehyde dehydrogenase); series mostly up to 57.1 µM. From the text: Assay Provider: Structural Genomics Consortium [SGC] Screening Center PI: Austin, C.P. Screening Center: NIH Chemical Genomics Center [NCGC] The fine interplay among methylation states of several lysine residues on the tails of histone proteins is a major determinant of the transcriptional state of the associated DNA coding regions and is commonly referred to as the histone code. Histone lysine demethylases catalyze the removal of methyl groups from methylated lysine sidechains on histones H3 and H4, thus antagonizing the reactions catalyzed by histone lysine methyltransferases. […] In search for novel inhibitors of JMJD2E demethylase, a member of the largest set of histone demethylases belonging to the Fe(II) and 2-oxoglutarate oxygenase (2OG) superfamily, we performed a quantitative high-throughput screen (Inglese 2006) by using an assay which utilizes a trimethylated peptide substrate corresponding to a fragment of histone H3 (sequence ARKme3STGGK) with detection of the formaldehyde co-product in real time by a formaldehyde dehydrogenase (FDH) coupled reaction. FDH catalyzes oxidation of formaldehyde to formic acid with the concomitant reduction of the non-fluorescent beta-nicotinamide adenine dinucleotide hydrate (NAD+) cofactor to the fluorescent NADH co-product. References: Inglese, J., Auld, D., Jadhav, A., Johnson, R., Simeonov, A., Yasgar, A., Zheng, W. and Austin, C. Proc Natl Acad Sci USA 2006, 103, 11473-11478. N. R. Rose, S. S. Ng, J. Mecinovic, B. M. Lienard, S. H. Bello, Z. Sun, M. A. McDonough, U. Oppermann and C. J. Schofield, J Med Chem, 2008, 51, 7053-7056. Sakurai, M., Rose, N., Schultz, L., Quinn, A., Jadhav, A., Ng, S., Oppermann, U., Schofield, C.J. and Simeonov, A. Mol BioSystems 2009, in press. S. Michael, D. Auld, C. Klumpp, A. Jadhav, W. Zheng, N. Thorne, C. Austin, J. Inglese and A. Simeonov, Assay Drug Dev Technol, 2008, 6, 637-657.
Lysine-specific demethylase 4E (Homo sapiens), sequence (B2RXH2 1-337 limits assumed): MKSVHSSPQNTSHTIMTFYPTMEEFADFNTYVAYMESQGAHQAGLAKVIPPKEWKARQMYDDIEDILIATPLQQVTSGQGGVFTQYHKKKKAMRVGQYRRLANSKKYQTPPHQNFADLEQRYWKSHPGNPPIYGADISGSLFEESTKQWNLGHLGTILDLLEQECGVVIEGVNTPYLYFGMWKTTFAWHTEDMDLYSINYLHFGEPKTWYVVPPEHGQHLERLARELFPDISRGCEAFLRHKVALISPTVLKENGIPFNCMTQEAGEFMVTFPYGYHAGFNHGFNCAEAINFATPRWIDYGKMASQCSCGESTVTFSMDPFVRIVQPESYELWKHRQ
Reagents and Controls: Ferrous ammonium sulfate, (+)-sodium L-ascorbate, beta-nicotinamide adenine dinucleotide hydrate (NAD+), Tween-20, formaldehyde dehydrogenase from P. putida (FDH), and disodium 2-oxoglutarate were from Sigma (St. Louis, MO). Black solid-bottom 384-well or 1,536-well assay plates were from Greiner Bio-One (Monroe, NC). Enzyme was supplied by Prof. Udo Oppermann, SGC-Oxford. The catalytic domain of human JMJD2E (residues 1-337) was produced as an N-terminally His6-tagged protein in E. coli, and purified by Ni-affinity chromatography and size-exclusion chromatography, and stored in HEPES 50 mM/ NaCl 500 mM pH 7.5, as reported in Rose 2008. The trimethylated histone peptide substrate ARK(me3)STGGK was synthesized and HPLC-purified by the Tufts University Core Facility (Boston, MA). Substrate solution (Sakurai 2009) contained 50 uM ARK(me3)STGGK, 0.00025 U/uL FDH, 50 uM 2-oxoglutarate, 250 uM NAD+, 1 mM ascorbate, and 10 uM ferrous ammonium sulfate. Controls and plate map: Buffer (150 mM HEPES pH 7.5 containing 0.01% Tween-20) in columns 3 and 4 as negative control (no enzyme) and 100 nM JMJD2E final concentration in columns 1,2, and 5-48. Assay Steps: Enzyme and buffer solutions (3 uL) were dispensed into a 1,536-well Greiner black solid-bottom assay plate. The library compounds (23 nL) were transferred using a Kalypsys pintool equipped with 1,536-pin array. The plate was incubated at room temperature (15 min), and then a 1 uL aliquot of substrate solution was added to initiate the reaction. The plate was transferred to ViewLux imager where an initial reading using standard UV optics (Ex 340 nm, Em 450 nm) was obtained. The plate was then removed from the reader, incubated for 30 minutes at room temperature, and returned to the reader for a second fluorescence reading. A fully automated robotic screening system (Kalypsys Inc, San diego, CA) was used to perform the above steps as described previously (Michael 2008). […]
(In general: In qHTS, concentration-response curves come from the screen itself.)
Take `c1cncc(CNC2=NCCC2)c1`: the Potency entry was “inactive”.

Consider `Cc1cccc(N2C(=O)NC(=O)/C(=C\c3cnn(-c4ccccc4)c3)C2=O)c1`, for which the Potency entry is “inactive”. Turning to `O=C(OCC1O[C@@H](OC(=O)c2cc(O)c(O)c(O)c2)[C@@H](OC(=O)c2cc(O)c(O)c(O)c2)[C@@H](OC(=O)c2cc(O)c(O)c(O)c2)[C@@H]1OC(=O)c1cc(O)c(O)c(O)c1)c1cc(O)c(O)c(O)c1` (stereo not given in full), the Potency was 3.16 µM (active). Next, `COc1ccc(C(=O)CC2C(=O)N(C)C(=O)N(C)C2=O)cc1`: “inactive”; `COc1ccccc1N1CCN(C(CNC(=O)Oc2ccccc2)c2cccnc2)CC1` (stereo not given): “inactive”; `CC[C@H]1CN2CCc3cc(OC)c(OC)cc3[C@@H]2C[C@@H]1C[C@H]1NCCc2cc(OC)c(OC)cc21`: “inactive”. Next, `O=c1oc2ccccc2c(O)c1C(c1ccccc1O)c1c(O)c2ccccc2oc1=O`: “inactive”; `CC/C(=N\NC(=O)c1ccccc1O)c1c(O)n(Cc2ccccc2)c(=O)[nH]c1=O`: 25.1 µM (active). For the compound `C/C(=C\C=C/[C@@H](C)C(=O)O)[C@H]1CN[C@H](C(=O)O)[C@@H]1CC(=O)O`, the Potency was 12.6 µM (active).

Consider `Cc1cccc(OP(=O)(Oc2cccc(C)c2)OC(c2ccccc2)C(F)(F)F)c1` (stereo not given), for which the Potency result was “inactive”.

Take `COC1=C[C@]23CCCN2CCc2cc4c(cc2[C@@H]3[C@@H]1O)OCO4`: the Potency entry is “inactive”. Turning to `C[C@H]1CC[C@@]2(NC1)O[C@@H]1C[C@H]3[C@@H]4CC=C5C[C@@H](O)CC[C@]5(C)[C@@H]4CC[C@]3(C)[C@@H]1[C@@H]2C`, the Potency result is “inactive”. Regarding `N#Cc1c(Cl)c(Cl)c(Cl)c(C#N)c1Cl`, the Potency entry is “inactive”. Regarding `CNCC[C@H](Oc1ccc(C(F)(F)F)cc1)c1ccccc1`, the Potency result is “inactive”. `O=C(Cn1c(=O)n(CC2CS2)c2ccccc21)N1CCCCC1` (stereo not given): the Potency entry is “inactive”. With `Fc1ccc(C2N3CCCN23)cc1` (stereo not given), the Potency result is “inactive”.

On to `CC1=C2C(=O)C3C(CC=C4CC(OC5OC(O)C(O)C(O)C5CO)CCC43C)C2CCC12OC1CC(C)CNC1C2C` (stereo not given), for which the Potency entry was “inactive”.

In the case of `COc1cccc(CN2CCCC(C(=O)c3ccccc3SC)C2)c1O` (stereo not given), the Potency result was “inactive”. As for `CC1CCCCN1Cc1cccnc1` (stereo not given), the Potency is 20 µM (active).

For the compound `O=c1[nH]c(=O)n(Cc2ccccc2)c(O)c1/C=N/Nc1c(F)c(F)c(F)c(F)c1F`, the Potency result is “inactive”. With `CN(C)C1C(=O)C(C(N)=O)=C(O)[C@@]2(O)C(=O)C3=C(O)c4c(O)cccc4[C@@](C)(O)C3C[C@@H]12` (stereo not given in full), the Potency was 10 µM (active). Consider `CCCCC/C=C\C/C=C\C/C=C\C=C\[C@H](CCCC(=O)O)OO`, for which the Potency entry is “inactive”.

In the case of `C[C@]12CC[C@@H]3C(=CCc4cc(O)ccc43)[C@@H]1CCC2=O`, the Potency entry was “inactive”. Consider `CC1=C(C(=O)Nc2ccccc2)S(=O)(=O)CCO1`, for which the Potency result is “inactive”. As to `Cc1ccccc1N1C(=O)NC(=O)/C(=C\c2cc(C)n(C)c2C)C1=O`, the Potency result was “inactive”. Regarding `CNC(=O)O/N=C(\N)Cc1csc2ccc(Cl)cc12`, the Potency entry is “inactive”.

Take `C[N+]12CN3CN(CN(C3)C1)C2`: the Potency result was “inactive”.

With `CCOC(=O)C1SC2(C(F)(F)C(F)F)CC1(O)c1c(c(OC)c3occc3c1OC)O2` (stereo not given), the Potency result is “inactive”. On to `CC(=O)c1c(O)c(C)c(O)c(Cc2c(O)c3c(c(C(=O)/C=C\c4ccccc4)c2O)OC(C)(C)C=C3)c1O`, for which the Potency was 20 µM (active). Turning to `COc1cccc(N2C(=O)NC(=O)/C(=C\c3ccc([N+](=O)[O-])s3)C2=O)c1`, the Potency is 17.8 µM (active).

As for `Cc1ccc(N2C(=O)NC(=O)C(CCc3ccncc3)(Cc3cccc(Cl)c3Cl)C2=O)cc1` (stereo not given), the Potency entry is “inactive”. For `CN(C)CC1CCCCC1OC(=O)c1ccc(Cl)c(Cl)c1` (stereo not given), the Potency entry is “inactive”. On to `CNC(C)[C@@H](O)c1ccccc1` (stereo not given in full), for which the Potency entry is “inactive”. For the compound `CCC(=NCCc1ccccc1)c1c(O)n(C2CCCCC2)c(=O)[nH]c1=O`, the Potency result was “inactive”. With `O=C(COC(=O)c1ccccc1)Nc1ccc(Cl)cc1C(=O)c1ccccc1`, the Potency result is “inactive”.
